Sensor-assay potency score (higher = more potent) data for 24 sequences are collected here from the OligoGym collection.
Also: reference of the scale not given here.

One test addresses ALDH9A1. Put plainly: pooled miR-30 sensor sort-seq; sequence = guide strand. The settings on record: shRNA.
Consider TTTGCCACTTTGACAAACCCAA, for which the sensor-assay potency score (higher = more potent) is -0.698.

TTTCTTGATTAGTATCTACAAG registered a sensor-assay potency score (higher = more potent) of -1.25.

The sequence TATAACCAAACGATCCACCTGG gave a sensor-assay potency score (higher = more potent) of 0.155.

As for TTCACATCATTCCACAGCGTGG, the sensor-assay potency score (higher = more potent) is -1.5.

A further test concerns the target ALG10B. The description is as above. The settings on record: shRNA.
TTGCATAGCAACTCAGTTCACA showed a sensor-assay potency score (higher = more potent) of -0.443.

On to TAAAGTGTTGGAAATACTGCTA, for which the sensor-assay potency score (higher = more potent) was -0.0567.

Sequence TAATTTTGCTAGGAGACAGGAG registered a sensor-assay potency score (higher = more potent) of -0.56.

Sequence TTCATGACTACTCCGATCGCCA yielded a sensor-assay potency score (higher = more potent) of -0.64.

TTTCTGAGGAACTATAACAATG had a sensor-assay potency score (higher = more potent) of -1.85.

Take TATTTCAGAATTGCATATCTTT: the sensor-assay potency score (higher = more potent) was -0.42.

In turn, ACTATAACAATGAACAAGCATA returned a sensor-assay potency score (higher = more potent) of -1.35.

For the sequence TTTTGTGCAATGACATTCCCTG, the sensor-assay potency score (higher = more potent) was found to be 0.314.

The target in a further test is ALG3. The test is described as above. Particulars: shRNA.
The sequence ATAGTCATAGGTACCATTGATG had a sensor-assay potency score (higher = more potent) of -0.727.

Consider TAGGTACCATTGATGACGCCTT, for which the sensor-assay potency score (higher = more potent) is -0.738.

As to TATGTGTTCCAGGAGAGCTCGA, the sensor-assay potency score (higher = more potent) was -0.768.

In the case of AAGAGCAGCACATTCATCTTCA, the sensor-assay potency score (higher = more potent) was 0.161.

Consider ATGTACACGAAACCAGCTGGGT, for which the sensor-assay potency score (higher = more potent) was -1.42.

Sequence TATAGTCATAGGTACCATTGAT came in with a sensor-assay potency score (higher = more potent) of -0.777.

In turn, TAGAACTGGTAGTGGAGGGAGC registered a sensor-assay potency score (higher = more potent) of -0.534.

Turning to TAAAGATGTACACGAAACCAGC, the sensor-assay potency score (higher = more potent) was -1.12.

ATAGATCAAGAAGACAAGCAGC gave a sensor-assay potency score (higher = more potent) of -0.15.

TGAGGGTAGACTCAGGTCCTGA: the sensor-assay potency score (higher = more potent) was -1.65.

The sequence TGGGTCATTGAAGAGCCGCAGC returned a sensor-assay potency score (higher = more potent) of -1.28.

TTGATGACGCCTTCTACCTCGG: the sensor-assay potency score (higher = more potent) was -0.378.
